Measurements reported in the supplement of paper PMC10849652.
About 8,800 targets were measured; listed, in parts, are those with a hit and a random draw of the rest. About 0.5% of all pairs of compound and target were hits.

Columns and labels:
Assay in all cases: log2 fold change, soluble protein after heating vs DMSO (PISA); higher = thermal stabilisation; K562 lysate, 10 uM; active = over 0.2 and 3.5 SD of the protein, either way, in both replicates (recomputed)
vemurafenib = compound: CCCS(=O)(=O)Nc1ccc(F)c(C(=O)c2c[nH]c3ncc(-c4ccc(Cl)cc4)cc23)c1F [vemurafenib]
Outline: (§1)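 K562 pellets were dounce-homogenised in PBS pH 7.4 with 1 mM MgCl2, and the crude extract at 1 mg/mL protein was treated with 10 μM compound for 30 min. Aliquots were heated for 3 min across 48°C-58°C, pooled, and brought to 0.5% NP-40 at 4°C; soluble protein was the supernatant after 21,000xg for 90 min. Soluble protein was quantified by TMTpro 16plex LC-MS/MS with channel sums equalised, and reported as log2 fold change in thermal stability against DMSO controls, with values from duplicates.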

[1] = compound: CCCS(=O)(=O)Nc1ccc(F)c(C(=O)c2c[nH]c3ncc(Cl)cc23)c1F
Outline: as §1

barasertib = compound: CCN(CCCOc1ccc2c(Nc3cc(CC(=O)Nc4cccc(F)c4)[nH]n3)ncnc2c1)CCOP(=O)(O)O [barasertib]
Outline: as §1

[2] = compound: CC[C@@H]1C(=O)N(C)c2cnc(Nc3ccc(C(=O)NC4CCN(C)CC4)cc3OC)nc2N1C1CCCC1
Outline: as §1

volasertib = compound: CC[C@@H]1C(=O)N(C)c2cnc(Nc3ccc(C(=O)N[C@H]4CC[C@H](N5CCN(CC6CC6)CC5)CC4)cc3OC)nc2N1C(C)C [volasertib]
Outline: as §1

[3] = compound: CCn1c(C(=O)N(C2CC2)C2CC2)cc2c3c(ncn3C)c(Nc3cc(C)n(C)n3)nc21
Outline: as §1

[4] = compound: CCn1cc(-c2ccnc3[nH]c(-c4cccc(CN(C)C)c4)cc23)c(-c2ccc(NC(=O)N(C)C)cc2)n1
Outline: as §1

[5] = compound: CN1CCC(CNc2ccc3ncc(-c4cccc(OC(F)(F)F)c4)n3n2)CC1
Outline: as §1

saracatinib = compound: CN1CCN(CCOc2cc(OC3CCOCC3)c3c(Nc4c(Cl)ccc5c4OCO5)ncnc3c2)CC1 [saracatinib]
Outline: as §1

sotrastaurin = compound: CN1CCN(c2nc(C3=C(c4c[nH]c5ccccc45)C(=O)NC3=O)c3ccccc3n2)CC1 [sotrastaurin]
Outline: as §1

Measured: log2 fold change

SNX6, A0A0A0MRI2
inactive: vemurafenib 0.005 | [1] 0.025 | barasertib 0.006 | [2] -0.111 | volasertib -0.05 | [3] 0.026 | [4] 0.21 | [5] -0.126 | saracatinib -0.002 | sotrastaurin -0.013

STAT2 (UniProt P52630)
UniProt P52630, sequence (P52630 whole entry, looked up): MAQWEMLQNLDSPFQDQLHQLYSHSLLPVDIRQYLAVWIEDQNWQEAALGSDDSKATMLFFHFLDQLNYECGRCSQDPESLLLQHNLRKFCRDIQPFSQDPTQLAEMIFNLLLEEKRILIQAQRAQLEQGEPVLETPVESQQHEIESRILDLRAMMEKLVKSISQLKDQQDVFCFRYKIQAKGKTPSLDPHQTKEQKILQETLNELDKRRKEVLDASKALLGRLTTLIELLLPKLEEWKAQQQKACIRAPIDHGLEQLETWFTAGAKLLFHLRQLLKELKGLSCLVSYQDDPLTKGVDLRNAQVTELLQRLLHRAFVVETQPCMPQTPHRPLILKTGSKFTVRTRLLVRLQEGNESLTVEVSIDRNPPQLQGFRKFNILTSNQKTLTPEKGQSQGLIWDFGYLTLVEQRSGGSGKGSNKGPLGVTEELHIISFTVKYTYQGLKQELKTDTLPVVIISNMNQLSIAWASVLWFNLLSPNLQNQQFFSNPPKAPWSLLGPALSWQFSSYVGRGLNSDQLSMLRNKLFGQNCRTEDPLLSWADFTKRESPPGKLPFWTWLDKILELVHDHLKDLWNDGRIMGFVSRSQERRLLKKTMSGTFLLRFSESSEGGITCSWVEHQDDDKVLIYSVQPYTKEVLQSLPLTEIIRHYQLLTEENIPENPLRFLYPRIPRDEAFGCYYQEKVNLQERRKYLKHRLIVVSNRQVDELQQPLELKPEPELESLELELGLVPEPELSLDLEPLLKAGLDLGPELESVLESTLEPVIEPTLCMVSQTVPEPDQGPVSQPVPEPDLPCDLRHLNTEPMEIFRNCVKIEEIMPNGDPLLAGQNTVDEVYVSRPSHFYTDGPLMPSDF
inactive: vemurafenib 0.04 | [1] 0.026 | barasertib -0.021 | [2] -0.03 | volasertib -0.047 | [3] 0.033 | [4] -0.011 | [5] -0.164 | saracatinib -0.009 | sotrastaurin 0.029

SKA2 (UniProt Q8WVK7)
UniProt Q8WVK7, sequence (Q8WVK7 whole entry, looked up): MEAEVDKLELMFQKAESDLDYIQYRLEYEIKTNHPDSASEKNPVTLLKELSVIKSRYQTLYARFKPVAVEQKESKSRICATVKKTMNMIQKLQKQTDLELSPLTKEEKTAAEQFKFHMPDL
inactive: vemurafenib 0 | [1] 0.014 | barasertib 0.078 | [2] 0 | volasertib -0.043 | [3] 0.02 | [4] -0.032 | [5] -0.015 | saracatinib 0.028 | sotrastaurin -0.097

TADA3 (UniProt O75528)
UniProt O75528, sequence (O75528 whole entry, looked up): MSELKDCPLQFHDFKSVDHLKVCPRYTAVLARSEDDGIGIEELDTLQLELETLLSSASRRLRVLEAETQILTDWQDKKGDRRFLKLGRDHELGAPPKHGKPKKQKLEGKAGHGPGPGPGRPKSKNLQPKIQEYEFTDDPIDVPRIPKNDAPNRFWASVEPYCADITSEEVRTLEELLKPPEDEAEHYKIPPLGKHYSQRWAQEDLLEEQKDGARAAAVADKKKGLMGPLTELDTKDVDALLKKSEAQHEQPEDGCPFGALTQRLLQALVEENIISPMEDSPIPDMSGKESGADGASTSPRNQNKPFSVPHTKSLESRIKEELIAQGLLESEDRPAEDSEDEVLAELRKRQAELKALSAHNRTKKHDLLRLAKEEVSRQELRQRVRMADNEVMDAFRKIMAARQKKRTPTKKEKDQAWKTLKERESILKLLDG
inactive: vemurafenib -0.007 | [1] 0.004 | barasertib 0.002 | [2] 0.008 | volasertib -0.006 | [3] -0.022 | [4] -0.122 | [5] 0.006 | saracatinib -0.017 | sotrastaurin -0.012

SLC11A2 isoform 3 (UniProt P49281)
UniProt P49281, sequence (P49281 whole entry, looked up): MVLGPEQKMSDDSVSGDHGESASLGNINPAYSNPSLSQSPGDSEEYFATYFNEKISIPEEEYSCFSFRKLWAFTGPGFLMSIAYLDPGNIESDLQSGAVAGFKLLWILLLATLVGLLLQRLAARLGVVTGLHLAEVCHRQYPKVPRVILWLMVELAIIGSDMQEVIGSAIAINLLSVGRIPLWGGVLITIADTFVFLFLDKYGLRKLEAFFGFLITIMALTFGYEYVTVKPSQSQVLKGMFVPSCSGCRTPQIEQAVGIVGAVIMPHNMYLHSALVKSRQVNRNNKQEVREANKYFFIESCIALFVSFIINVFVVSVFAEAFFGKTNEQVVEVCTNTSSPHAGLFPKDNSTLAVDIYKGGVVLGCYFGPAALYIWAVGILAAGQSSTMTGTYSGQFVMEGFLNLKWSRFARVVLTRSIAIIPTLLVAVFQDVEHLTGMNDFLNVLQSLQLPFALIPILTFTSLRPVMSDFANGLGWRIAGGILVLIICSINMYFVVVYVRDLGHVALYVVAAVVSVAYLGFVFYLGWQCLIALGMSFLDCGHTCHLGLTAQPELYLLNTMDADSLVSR
inactive: vemurafenib -0.009 | [1] 0.043 | barasertib 0.019 | [2] 0.073 | volasertib 0.026 | [3] 0.036 | [4] -0.082 | [5] 0.074 | saracatinib 0.028 | sotrastaurin -0.012

SOAT1 (UniProt P35610)
UniProt P35610, sequence (P35610 whole entry, looked up): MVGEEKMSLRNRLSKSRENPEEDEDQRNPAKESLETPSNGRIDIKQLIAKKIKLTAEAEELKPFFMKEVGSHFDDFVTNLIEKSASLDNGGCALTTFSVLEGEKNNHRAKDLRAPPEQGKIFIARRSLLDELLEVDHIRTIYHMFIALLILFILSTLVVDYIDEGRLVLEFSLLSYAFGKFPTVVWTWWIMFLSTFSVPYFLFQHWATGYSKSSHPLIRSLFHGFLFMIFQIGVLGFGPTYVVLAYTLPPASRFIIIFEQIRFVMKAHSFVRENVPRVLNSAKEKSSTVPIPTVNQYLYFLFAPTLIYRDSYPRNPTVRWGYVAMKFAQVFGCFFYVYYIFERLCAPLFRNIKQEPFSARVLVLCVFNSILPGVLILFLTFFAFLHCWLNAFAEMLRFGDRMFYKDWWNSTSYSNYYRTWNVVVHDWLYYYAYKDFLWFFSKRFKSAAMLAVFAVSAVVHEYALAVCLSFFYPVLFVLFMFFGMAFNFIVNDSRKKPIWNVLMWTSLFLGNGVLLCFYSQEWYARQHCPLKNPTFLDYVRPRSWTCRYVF
inactive: vemurafenib 0.047 | [1] 0.055 | barasertib 0.008 | [2] -0.003 | volasertib -0.009 | [3] -0.061 | [4] -0.063 | [5] -0.062 | saracatinib 0.016 | sotrastaurin 0.019

SLC25A44 (UniProt Q96H78)
UniProt Q96H78, sequence (Q96H78 whole entry, looked up): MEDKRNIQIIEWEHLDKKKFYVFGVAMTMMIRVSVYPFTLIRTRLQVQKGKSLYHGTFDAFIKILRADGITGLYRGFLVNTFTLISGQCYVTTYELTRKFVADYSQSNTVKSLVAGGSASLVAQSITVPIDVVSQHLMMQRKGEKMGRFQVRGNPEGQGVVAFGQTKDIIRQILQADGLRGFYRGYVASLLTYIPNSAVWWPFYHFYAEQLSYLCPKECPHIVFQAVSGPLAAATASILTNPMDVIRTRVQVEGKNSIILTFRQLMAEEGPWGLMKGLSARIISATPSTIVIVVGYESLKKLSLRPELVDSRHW
inactive: vemurafenib 0.014 | [1] 0.015 | barasertib 0.007 | [2] 0.002 | volasertib 0.06 | [3] 0.307 | [4] 0.021 | [5] 0.17 | saracatinib -0.041 | sotrastaurin 0.062

SPHK1 isoform 2 (UniProt Q9NYA1)
UniProt Q9NYA1, sequence (Q9NYA1 whole entry, looked up): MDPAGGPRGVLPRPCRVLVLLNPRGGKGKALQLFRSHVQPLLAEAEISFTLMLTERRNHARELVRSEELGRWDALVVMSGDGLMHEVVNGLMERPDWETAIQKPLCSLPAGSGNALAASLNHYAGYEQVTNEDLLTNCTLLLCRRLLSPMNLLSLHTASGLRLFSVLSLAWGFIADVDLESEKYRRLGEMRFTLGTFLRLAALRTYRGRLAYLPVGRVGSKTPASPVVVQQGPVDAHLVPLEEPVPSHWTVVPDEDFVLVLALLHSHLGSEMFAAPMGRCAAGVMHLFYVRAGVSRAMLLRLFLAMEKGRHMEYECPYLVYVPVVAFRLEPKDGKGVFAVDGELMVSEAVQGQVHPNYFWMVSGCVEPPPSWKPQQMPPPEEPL
inactive: vemurafenib -0.009 | [1] 0.034 | barasertib 0.008 | [2] -0.051 | volasertib -0.022 | [3] 0.171 | [4] -0.003 | [5] 0.056 | saracatinib 0.086 | sotrastaurin 0.029

SULT1A1 (UniProt P50225)
inactive: vemurafenib 0.014 | [1] 0.004 | barasertib -0.017 | [2] 0.032 | volasertib -0.046 | [3] -0.016 | [4] 0.014 | [5] -0.009 | saracatinib 0.037 | sotrastaurin -0.009

SLC12A6 (UniProt Q9UHW9)
UniProt Q9UHW9, sequence (Q9UHW9 whole entry, looked up): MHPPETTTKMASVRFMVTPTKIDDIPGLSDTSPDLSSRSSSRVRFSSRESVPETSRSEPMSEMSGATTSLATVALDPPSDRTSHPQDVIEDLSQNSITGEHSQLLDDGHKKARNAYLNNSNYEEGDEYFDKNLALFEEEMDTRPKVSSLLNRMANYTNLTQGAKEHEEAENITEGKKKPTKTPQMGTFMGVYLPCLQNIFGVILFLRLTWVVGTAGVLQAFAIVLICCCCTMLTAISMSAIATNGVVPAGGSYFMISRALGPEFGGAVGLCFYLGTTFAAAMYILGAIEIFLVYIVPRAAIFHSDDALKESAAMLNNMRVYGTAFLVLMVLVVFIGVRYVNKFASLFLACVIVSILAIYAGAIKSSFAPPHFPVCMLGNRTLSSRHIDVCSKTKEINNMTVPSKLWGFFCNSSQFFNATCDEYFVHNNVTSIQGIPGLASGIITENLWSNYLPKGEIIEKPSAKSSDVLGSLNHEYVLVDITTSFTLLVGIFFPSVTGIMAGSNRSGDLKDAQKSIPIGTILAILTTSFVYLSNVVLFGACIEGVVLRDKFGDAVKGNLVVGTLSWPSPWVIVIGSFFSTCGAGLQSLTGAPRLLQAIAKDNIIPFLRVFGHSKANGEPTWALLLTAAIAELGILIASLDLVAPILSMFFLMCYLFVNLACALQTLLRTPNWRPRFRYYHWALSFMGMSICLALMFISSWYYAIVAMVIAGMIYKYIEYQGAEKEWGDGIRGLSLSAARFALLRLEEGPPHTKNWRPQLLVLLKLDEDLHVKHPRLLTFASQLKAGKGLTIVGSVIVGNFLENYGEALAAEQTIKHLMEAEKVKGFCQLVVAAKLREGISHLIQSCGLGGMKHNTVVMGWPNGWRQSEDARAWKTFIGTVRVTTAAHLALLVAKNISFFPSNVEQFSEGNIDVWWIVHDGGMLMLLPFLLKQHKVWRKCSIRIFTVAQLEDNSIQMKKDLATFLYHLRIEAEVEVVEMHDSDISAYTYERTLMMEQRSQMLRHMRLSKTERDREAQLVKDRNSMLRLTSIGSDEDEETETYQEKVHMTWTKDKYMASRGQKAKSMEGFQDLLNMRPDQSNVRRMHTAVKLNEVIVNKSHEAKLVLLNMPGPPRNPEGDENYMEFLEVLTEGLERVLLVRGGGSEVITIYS
inactive: vemurafenib 0.015 | [1] 0.021 | barasertib 0.002 | [2] 0.037 | volasertib 0.002 | [3] 0.008 | [4] -0.06 | [5] 0.012 | saracatinib -0.003 | sotrastaurin -0.01

SFR1 isoform 2 (UniProt Q86XK3)
UniProt Q86XK3, sequence (Q86XK3 whole entry, looked up): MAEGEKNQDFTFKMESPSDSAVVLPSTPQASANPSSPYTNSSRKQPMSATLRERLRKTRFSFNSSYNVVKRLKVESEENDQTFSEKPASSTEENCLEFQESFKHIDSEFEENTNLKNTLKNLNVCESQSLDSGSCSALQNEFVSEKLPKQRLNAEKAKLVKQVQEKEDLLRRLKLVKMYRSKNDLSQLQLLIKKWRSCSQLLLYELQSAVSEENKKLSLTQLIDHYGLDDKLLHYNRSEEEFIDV
inactive: vemurafenib -0.031 | [1] -0.037 | barasertib 0.024 | [2] 0.028 | volasertib 0.022 | [3] 0.013 | [4] -0.087 | [5] -0.119 | saracatinib -0.04 | sotrastaurin 0.085

SPATA5 (UniProt Q8NB90)
inactive: vemurafenib 0.015 | [1] 0.005 | barasertib 0.02 | [2] -0.021 | volasertib -0.068 | [3] 0.011 | [4] -0.024 | [5] -0.052 | saracatinib -0.001 | sotrastaurin 0.007

STK4 (UniProt Q13043)
inactive: vemurafenib 0.058 | [1] 0.047 | barasertib 0.029 | [2] 0.002 | volasertib -0.046 | [3] 0.023 | [4] -0.019 | [5] 0.168 | saracatinib 0.029 | sotrastaurin 0.199

STOML2 (UniProt Q9UJZ1)
UniProt Q9UJZ1, sequence (Q9UJZ1 whole entry, looked up): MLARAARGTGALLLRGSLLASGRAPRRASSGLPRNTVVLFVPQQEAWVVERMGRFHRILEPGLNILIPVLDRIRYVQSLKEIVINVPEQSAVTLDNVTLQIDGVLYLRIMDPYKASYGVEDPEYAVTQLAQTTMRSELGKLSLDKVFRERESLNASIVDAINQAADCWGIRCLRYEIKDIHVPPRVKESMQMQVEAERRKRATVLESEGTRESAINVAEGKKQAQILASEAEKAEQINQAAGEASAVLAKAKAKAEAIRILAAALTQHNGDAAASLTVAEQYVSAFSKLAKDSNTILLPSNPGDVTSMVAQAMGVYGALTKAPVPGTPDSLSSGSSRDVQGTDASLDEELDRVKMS
inactive: vemurafenib 0.026 | [1] 0.009 | barasertib 0.115 | [2] 0.043 | volasertib 0.033 | [3] -0.015 | [4] 0.111 | [5] -0.047 | saracatinib -0.01 | sotrastaurin -0.002

SMC6 (UniProt Q96SB8)
inactive: vemurafenib 0.044 | [1] 0.01 | barasertib 0.014 | [2] 0.047 | volasertib -0.031 | [3] 0.012 | [4] -0.036 | [5] 0.024 | saracatinib 0.046 | sotrastaurin 0.027
